Measurements: the supplement of paper PMC10849652
Targets with a hit are over-represented here; the source holds about 7,900 in all. About 0.6% of all pairs of compound and target were hits.

compound: C#Cc1cccc(Nc2ncnc3cc(OCCOC)c(OCCOC)cc23)c1 [erlotinib]; test: log2 fold change, soluble protein after heating vs DMSO (PISA); higher = thermal stabilisation; K562 cells, 10 uM, 30 min; active = over 0.2 and 3.5 SD of the protein, either way, in both replicates (recomputed)
How it was run: (§1)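 Aliquots of K562 cells (2×10^6 cells/mL) treated with 10 μM compound for 30 min were heated for 3 min over 48°C-58°C. After pooling and extraction in PBS with 0.5% NP-40 at 4°C, soluble protein from a 21,000xg, 90 min spin was quantified by TMTpro 16plex LC-MS/MS with channel sums equalised. Thermal stability is expressed against control samples, from duplicates, as a log2 fold change.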

Sequence of UniProt P51809 (P51809 whole entry, looked up): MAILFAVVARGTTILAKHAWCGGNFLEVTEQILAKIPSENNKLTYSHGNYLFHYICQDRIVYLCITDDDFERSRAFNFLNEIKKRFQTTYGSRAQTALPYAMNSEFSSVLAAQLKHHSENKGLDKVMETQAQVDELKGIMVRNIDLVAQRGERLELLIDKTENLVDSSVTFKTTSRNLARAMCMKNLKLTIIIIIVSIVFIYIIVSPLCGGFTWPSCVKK
Sequence of UniProt A0PJW6 (A0PJW6 whole entry, looked up): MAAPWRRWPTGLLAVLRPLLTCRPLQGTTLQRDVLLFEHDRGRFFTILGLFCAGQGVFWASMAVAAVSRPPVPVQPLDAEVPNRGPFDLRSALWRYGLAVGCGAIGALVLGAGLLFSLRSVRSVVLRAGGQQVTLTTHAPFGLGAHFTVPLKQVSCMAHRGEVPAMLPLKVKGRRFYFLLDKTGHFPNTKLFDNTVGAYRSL
Sequence of UniProt Q9Y385 (Q9Y385 whole entry, looked up): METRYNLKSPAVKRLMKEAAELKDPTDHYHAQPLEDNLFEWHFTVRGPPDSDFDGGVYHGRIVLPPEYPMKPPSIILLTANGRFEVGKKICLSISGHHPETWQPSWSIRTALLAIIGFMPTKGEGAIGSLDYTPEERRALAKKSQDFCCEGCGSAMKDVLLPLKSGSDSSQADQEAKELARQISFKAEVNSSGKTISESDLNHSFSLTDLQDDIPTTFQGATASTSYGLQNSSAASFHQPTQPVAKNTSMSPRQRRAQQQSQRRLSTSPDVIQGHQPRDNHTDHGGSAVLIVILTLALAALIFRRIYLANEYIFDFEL
Sequence of UniProt P49815 (P49815 whole entry, looked up): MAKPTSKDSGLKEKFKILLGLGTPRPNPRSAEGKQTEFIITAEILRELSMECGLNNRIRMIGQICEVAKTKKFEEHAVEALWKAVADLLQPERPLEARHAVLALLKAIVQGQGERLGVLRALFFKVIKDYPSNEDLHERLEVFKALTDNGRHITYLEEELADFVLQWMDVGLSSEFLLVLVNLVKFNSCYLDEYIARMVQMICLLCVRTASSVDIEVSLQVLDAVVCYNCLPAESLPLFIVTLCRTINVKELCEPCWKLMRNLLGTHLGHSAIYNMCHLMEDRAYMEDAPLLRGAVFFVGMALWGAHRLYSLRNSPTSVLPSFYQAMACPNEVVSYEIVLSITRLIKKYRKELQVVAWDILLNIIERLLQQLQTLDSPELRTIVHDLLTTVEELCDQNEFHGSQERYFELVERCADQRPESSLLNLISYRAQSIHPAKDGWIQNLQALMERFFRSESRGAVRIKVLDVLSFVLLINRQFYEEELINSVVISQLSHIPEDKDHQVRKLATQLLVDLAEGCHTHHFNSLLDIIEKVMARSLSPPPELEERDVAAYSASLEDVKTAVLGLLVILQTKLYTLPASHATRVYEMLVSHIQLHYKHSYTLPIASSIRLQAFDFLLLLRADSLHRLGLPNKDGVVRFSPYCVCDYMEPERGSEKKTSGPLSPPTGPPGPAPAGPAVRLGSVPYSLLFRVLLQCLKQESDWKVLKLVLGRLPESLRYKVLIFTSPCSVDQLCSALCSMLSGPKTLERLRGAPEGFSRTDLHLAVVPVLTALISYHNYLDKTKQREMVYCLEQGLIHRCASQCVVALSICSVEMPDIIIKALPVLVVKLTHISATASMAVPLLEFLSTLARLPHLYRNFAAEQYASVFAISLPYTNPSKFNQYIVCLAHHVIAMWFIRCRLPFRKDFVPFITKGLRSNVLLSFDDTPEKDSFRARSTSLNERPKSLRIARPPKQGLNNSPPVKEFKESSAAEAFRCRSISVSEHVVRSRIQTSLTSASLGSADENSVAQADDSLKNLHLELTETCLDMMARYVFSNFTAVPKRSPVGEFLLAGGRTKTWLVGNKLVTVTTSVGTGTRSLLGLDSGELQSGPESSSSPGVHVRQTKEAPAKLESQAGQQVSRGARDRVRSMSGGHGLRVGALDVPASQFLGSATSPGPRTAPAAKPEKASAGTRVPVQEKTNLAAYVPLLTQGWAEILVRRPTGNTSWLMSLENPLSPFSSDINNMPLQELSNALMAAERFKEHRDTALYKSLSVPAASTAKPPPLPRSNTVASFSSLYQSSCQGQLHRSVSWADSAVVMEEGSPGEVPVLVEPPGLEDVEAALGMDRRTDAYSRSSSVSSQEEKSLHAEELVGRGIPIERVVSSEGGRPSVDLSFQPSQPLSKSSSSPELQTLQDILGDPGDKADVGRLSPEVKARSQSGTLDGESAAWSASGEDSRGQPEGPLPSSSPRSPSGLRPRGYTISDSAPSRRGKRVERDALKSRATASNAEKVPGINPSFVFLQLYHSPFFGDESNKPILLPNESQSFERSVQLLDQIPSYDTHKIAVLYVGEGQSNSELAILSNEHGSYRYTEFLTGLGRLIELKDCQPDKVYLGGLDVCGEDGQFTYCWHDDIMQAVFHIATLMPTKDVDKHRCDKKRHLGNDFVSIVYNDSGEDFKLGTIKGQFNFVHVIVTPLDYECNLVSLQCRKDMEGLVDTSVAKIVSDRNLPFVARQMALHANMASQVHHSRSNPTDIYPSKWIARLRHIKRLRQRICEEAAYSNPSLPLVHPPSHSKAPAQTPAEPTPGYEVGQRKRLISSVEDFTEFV
Sequence of UniProt O95155 (O95155 whole entry, looked up): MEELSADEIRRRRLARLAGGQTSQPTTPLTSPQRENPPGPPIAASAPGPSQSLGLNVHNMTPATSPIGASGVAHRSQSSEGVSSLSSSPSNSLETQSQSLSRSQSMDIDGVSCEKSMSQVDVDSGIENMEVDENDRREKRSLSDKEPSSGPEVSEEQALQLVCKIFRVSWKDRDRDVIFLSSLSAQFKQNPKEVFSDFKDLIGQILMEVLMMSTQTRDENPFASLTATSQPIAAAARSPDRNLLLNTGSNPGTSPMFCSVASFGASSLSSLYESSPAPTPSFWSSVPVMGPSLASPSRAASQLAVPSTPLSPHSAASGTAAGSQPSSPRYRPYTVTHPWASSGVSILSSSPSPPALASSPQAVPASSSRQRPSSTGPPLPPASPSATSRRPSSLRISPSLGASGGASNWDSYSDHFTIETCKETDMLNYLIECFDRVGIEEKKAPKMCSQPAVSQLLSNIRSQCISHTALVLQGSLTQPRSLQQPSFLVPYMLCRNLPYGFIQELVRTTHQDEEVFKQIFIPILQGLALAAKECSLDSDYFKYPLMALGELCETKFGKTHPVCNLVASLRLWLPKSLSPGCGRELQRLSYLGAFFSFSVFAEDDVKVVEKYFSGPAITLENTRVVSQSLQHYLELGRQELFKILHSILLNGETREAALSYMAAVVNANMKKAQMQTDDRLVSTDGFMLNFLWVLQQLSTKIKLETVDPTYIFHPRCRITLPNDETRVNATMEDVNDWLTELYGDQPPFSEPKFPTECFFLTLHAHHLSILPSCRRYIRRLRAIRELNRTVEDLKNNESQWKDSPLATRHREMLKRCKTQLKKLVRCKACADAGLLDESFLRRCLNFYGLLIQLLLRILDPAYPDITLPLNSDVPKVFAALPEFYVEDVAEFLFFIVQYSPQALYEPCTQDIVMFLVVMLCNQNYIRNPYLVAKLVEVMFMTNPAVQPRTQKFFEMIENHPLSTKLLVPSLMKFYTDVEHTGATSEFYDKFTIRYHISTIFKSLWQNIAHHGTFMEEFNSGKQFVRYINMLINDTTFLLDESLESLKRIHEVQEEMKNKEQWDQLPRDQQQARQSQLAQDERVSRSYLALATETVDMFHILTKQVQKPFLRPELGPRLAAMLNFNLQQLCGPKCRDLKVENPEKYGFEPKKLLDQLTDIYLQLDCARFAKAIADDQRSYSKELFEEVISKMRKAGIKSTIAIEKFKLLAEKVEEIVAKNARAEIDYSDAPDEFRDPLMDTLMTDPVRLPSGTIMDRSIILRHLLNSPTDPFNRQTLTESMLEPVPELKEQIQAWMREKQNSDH
Sequence of UniProt Q9BZI7 (Q9BZI7 whole entry, looked up): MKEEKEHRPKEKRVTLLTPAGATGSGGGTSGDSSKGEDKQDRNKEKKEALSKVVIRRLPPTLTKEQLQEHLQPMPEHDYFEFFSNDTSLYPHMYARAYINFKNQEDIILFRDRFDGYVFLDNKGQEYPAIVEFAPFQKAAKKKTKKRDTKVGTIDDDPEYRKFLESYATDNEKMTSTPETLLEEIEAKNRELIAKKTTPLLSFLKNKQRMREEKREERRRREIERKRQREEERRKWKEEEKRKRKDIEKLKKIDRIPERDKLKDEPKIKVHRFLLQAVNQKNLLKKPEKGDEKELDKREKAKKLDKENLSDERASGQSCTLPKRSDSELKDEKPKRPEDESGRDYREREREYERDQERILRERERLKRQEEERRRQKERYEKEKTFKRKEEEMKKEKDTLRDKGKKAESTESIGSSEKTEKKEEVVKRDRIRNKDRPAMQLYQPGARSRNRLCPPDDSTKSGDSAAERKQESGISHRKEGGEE
Sequence of UniProt P30291 (P30291 whole entry, looked up): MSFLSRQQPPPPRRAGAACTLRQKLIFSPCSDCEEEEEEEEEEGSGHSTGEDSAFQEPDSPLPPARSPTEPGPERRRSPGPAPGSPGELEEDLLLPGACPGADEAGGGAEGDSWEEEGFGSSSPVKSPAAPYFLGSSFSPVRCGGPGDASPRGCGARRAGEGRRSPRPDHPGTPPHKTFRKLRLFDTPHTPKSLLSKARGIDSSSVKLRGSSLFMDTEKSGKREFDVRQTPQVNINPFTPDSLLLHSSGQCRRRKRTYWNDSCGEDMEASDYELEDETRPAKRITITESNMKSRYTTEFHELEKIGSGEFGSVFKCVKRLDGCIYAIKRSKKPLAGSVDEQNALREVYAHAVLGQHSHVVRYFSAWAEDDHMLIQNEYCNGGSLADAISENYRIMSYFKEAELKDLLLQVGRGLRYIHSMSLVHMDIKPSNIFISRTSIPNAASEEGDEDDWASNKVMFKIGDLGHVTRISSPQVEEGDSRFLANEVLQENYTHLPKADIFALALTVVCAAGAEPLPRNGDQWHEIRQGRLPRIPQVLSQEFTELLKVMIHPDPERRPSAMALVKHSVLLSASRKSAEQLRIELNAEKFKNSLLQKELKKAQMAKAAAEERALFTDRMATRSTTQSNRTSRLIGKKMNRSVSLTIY

log2 fold change, inactive:
VAMP7 (UniProt P51809) -0.02
VTA1 (UniProt Q9NP79) -0.05
TRAPPC3 (UniProt O43617) -0.032
UBE2J1 (UniProt Q9Y385) 0.053
TMEM223 (UniProt A0PJW6) 0.005
XRCC6 (UniProt P12956) 0.025
UBE4B isoform 4 (UniProt O95155) -0.01
USP48 isoform 8 (UniProt Q86UV5) 0.114
WNK1 isoform 7 (UniProt Q9H4A3) 0.043
TRIM28 (UniProt Q13263) 0.001
WEE1 (UniProt P30291) 0.029
TSC2 (UniProt P49815) 0.276
UFM1 isoform 2 (UniProt P61960) -0.132
UPF3B (UniProt Q9BZI7) -0.108

compound: C/C(=N\NC(=O)C1=CC(=CC=C1)S(=O)(=O)N2CCOCC2)/C3=C(C=CC(=C3)Cl)O; test: as above
How it was run: as §1

log2 fold change, inactive:
TMEM219 (UniProt Q86XT9) 0.035
TRAPPC13 isoform 5 (UniProt A5PLN9) 0.047
TUBA4A (UniProt P68366) 0.048
TMEM104 (UniProt Q8NE00) -0.026
XPOT (UniProt O43592) 0.069
XIAP (UniProt P98170) 0.062
XRCC1 (UniProt P18887) -0.392
USP7 (UniProt Q93009) 0.139
WASHC2C, A0A096LPC5 -0.224
TMEM9B (UniProt Q9NQ34) -0.044
TP53BP1 isoform 2 (UniProt Q12888) 0.019
UFD1 isoform 1 (UniProt Q92890) 0.019
USP14 (UniProt P54578) 0.03
WDR62 isoform 4 (UniProt O43379) 0.015
TMEM106B (UniProt Q9NUM4) 0.028
WDR7 (UniProt Q9Y4E6) 0.074
USO1 isoform 2 (UniProt O60763) 0.046
UBLCP1 (UniProt Q8WVY7) 0.089
TMEM161A (UniProt Q9NX61) 0.088
TMEM164 (UniProt Q5U3C3) 0.178
UBE2J2 isoform 3 (UniProt Q8N2K1) 0.154
XPO1 (UniProt O14980) 0.118
VAMP7 (UniProt P51809) 0.003
VTA1 (UniProt Q9NP79) 0.124
TRAPPC3 (UniProt O43617) 0.102
UBE2J1 (UniProt Q9Y385) 0.063
TMEM223 (UniProt A0PJW6) 0.052
XRCC6 (UniProt P12956) 0.103
UBE4B isoform 4 (UniProt O95155) 0.026
USP48 isoform 8 (UniProt Q86UV5) 0.186
WNK1 isoform 7 (UniProt Q9H4A3) 0.014
TRIM28 (UniProt Q13263) 0.077
WEE1 (UniProt P30291) -0.06
TSC2 (UniProt P49815) -0.047
UFM1 isoform 2 (UniProt P61960) 0.108
UPF3B (UniProt Q9BZI7) -0.149
